Screening data deposited in PubChem BioAssay by several laboratories.
Most compounds without a hit are left out; they make up all but 22% or so of the library.
CYP2C19 inh = human CYP2C19 inhibition | AID 778 | P33261 | inhibition, % at 5 µM | actives 21% (n = 96,000) | CYP2C19 Supersomes, luciferin-H EGE luminescence, 30 min;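 active = CYP2C19 inhibition above a set limit at 5 µM in the primary screen, cut at about 50% in these data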;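 note: plate controls were negative control wells for no effect and 2.5 mM tranylcypromine positive control for full effect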
Target sequence (P33261 whole entry, looked up): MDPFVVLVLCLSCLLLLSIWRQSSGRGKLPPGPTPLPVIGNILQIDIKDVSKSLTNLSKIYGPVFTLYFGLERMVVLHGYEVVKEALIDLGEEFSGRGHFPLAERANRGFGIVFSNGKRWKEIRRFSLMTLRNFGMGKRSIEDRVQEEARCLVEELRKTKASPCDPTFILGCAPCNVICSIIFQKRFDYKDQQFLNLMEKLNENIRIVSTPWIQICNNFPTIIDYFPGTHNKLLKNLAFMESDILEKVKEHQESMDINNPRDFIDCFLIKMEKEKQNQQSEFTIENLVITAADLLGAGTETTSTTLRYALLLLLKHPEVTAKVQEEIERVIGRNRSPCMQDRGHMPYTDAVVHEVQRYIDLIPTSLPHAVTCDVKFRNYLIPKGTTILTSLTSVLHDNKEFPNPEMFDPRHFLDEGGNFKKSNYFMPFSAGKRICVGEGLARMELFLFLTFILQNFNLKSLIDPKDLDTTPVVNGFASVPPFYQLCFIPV
Measles CPE = protection of cells from measles virus | protection (pct of control), % at 4 µM | actives 1.5% (n = 140,000) | Measles virus-infected cells, CPE protection, absorbance; in the data active = protection mostly above about 24%, no sharp cut-off; inactive = mostly below about 26%
CYP2C9 inhib = blocks human cytochrome P450 2C9. inhibition, % at 5 µM. P11712. CYP2C9 Supersomes, luciferin-H conversion, luminescence. actives 20% (n = 96,000). AID 777;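 active = blocking of liver enzyme CYP2C9 beyond about 50% at 5 µM, limit read from the data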
CYP2C9 activ = increases human cytochrome P450 2C9 activity; recombinant CYP2C9, luciferin-H conversion, luminescence; stronger effect = higher value; factor 1 = untreated enzyme, 0 = blocked; activation factor at 5 µM; actives 1.4% (n = 96,000); AID 1024;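 active = activation factor of 2 or more for CYP2C9 at a 5 µM dose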;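 note: 0 = sulfaphenazole-blocked wells and 1 = vehicle-only wells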
CYP2C19 activ = activators of human cytochrome P450 2C19. P33261. recombinant CYP2C19, luciferin-H EGE luminescence; stronger effect = higher value; 0 = fully inhibited enzyme, 1 = untreated enzyme. activation factor at 5 µM. 96,000 tested, under 10 active;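 active = activation factor of at least 2 at 5 µM in the primary screen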;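 note: 0 = wells with 2.5 mM tranylcypromine and 1 = vehicle-only wells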
An asterisk follows results filed as active; · = no result shown.

SMILES | CYP2C19 inh | Measles CPE | CYP2C9 inhib | CYP2C9 activ | CYP2C19 activ
COc1cccc2c(=O)c(C/C=C(/C)Cl)c(C)[nH]c12 | 83.7* | 14.7 | 35.6 | 0.6 | 0.2
O=C(NCCCN1CCCC1=O)c1ccccc1NS(=O)(=O)c1ccc(Br)cc1 | 34.7 | 18.6 | 79.6* | 0.2 | 0.7
O=C(NNC(=S)NCc1ccco1)c1ccc(Cl)s1 | 46.5 | 4.2 | 55.4* | 0.4 | 0.5
COc1cc(-c2nnc(SCc3cc(=O)oc4cc(C)ccc34)o2)cc(OC)c1OC | 66.2* | 15.3 | 82.9* | 0.2 | 0.3
CC(Oc1ccccc1Cl)C(=O)N1CCOCC1 (configuration not stated) | · | 13.0 | · | · | ·
COc1ccc(Cc2nnc(SCc3nc4ccccc4c(=O)[nH]3)n2C)cc1 | 9.2 | 9.4 | 61.8* | 0.4 | 0.9
CC(C)Sc1nc(N)nc(-c2cccs2)c1C#N | 29.3 | 9.2 | 74.6* | 0.3 | 0.7
Cc1ccc(NC(=S)NNC(=S)NCc2ccccc2)cc1 | 12.5 | 11.2 | 94.2* | 0.1 | 0.9
COc1ccc(-c2nnc(SCC(=O)/C(C#N)=C(\C)N)o2)cc1 | 25.8 | 12.1 | 41.2 | 0.6 | 0.7
O=C(O)C1CCCCC1C(=O)Nc1ccc2c(c1)CCC2 (configuration not stated) | -7.4 | 10.2 | -20.4 | 1.2 | 1.1
CCOc1ccc(-c2[nH]ncc2-c2ccc(OC)c(OC)c2)c(O)c1 | 83.7* | 9.0 | 84.3* | 0.2 | 0.2
Cc1ccc2c(c1)c(CC(=O)Nc1ccc(C)c(F)c1)c(C(=O)O)n2C | 36.1 | 9.9 | 84.3* | 0.2 | 0.6
CCOC(=O)c1c(NC(=O)Cc2cccs2)sc2c1CCCC2 | 10.2 | 18.0 | 42.8 | 0.6 | 0.9
CCN=C(NCC)SC1CC(=O)N(c2ccccc2)C1=O (configuration not stated) | 87.8* | 11.9 | -1.3 | 1 | 0.1
O=C(Cc1ccccc1)Nc1ccc(-c2nnc(-c3ccco3)o2)cc1 | · | 13.8 | · | · | ·
Cc1cccc(C(=O)N2CCN(c3ccc([N+](=O)[O-])c(NCc4ccco4)c3)CC2)c1 | 78.5* | 6.8 | 78.0* | 0.2 | 0.2
COc1ccc(Sc2nc3ccccc3n3c(C(F)(F)F)nnc23)cc1 | 7.9 | 5.0 | -14.8 | 1.1 | 0.9
COc1ccccc1C1CC(c2ccc(F)cc2)Nc2ncnn21 (configuration not stated) | 42.0 | 0.3 | -5.7 | 1.1 | 0.6
Cc1ccccc1Nc1nc(N)nc(CSCc2c(C)noc2C)n1 | 63.9* | 2.4 | 56.7* | 0.4 | 0.4
Fc1ccccc1CSc1nc2ccccc2[nH]1 | 100.1* | 23.3 | 84.6* | 0.2 | 0
O=C(C1CCC1)N1CCc2cc(S(=O)(=O)Nc3ccc4c(c3)OCCO4)ccc21 | 1.5 | 15.6 | 0.3 | 1 | 1
Cc1cc(N2CCN(c3nnnn3-c3ccccc3)CC2)n2ncnc2n1 | 65.6* | 18.1 | 30.7 | 0.7 | 0.3
COc1ccccc1NS(=O)(=O)c1cc(C)ccc1C | 79.5* | 3.8 | -6.6 | 1.1 | 0.2
COc1cccc(OC)c1C(=O)N1CCOCC1 | · | 2.9 | · | · | ·
O=S(=O)(NCc1cccnc1)c1cccs1 | 28.9 | 4.5 | 7.6 | 0.9 | 0.7
SMILES | CYP2C19 inh | Measles CPE | CYP2C9 inhib | CYP2C9 activ | CYP2C19 activ
COc1ccc(/C=N/NC(=O)c2nc(-c3ccccc3)n(-c3ccccc3)n2)cc1OC | · | 20.8 | · | · | ·
O=S(=O)(c1ccc2c(c1)OCCO2)N1CCC(c2nc3ccc(Cl)cc3[nH]2)CC1 | 84.3* | 18.0 | -111.4 | 2.1* | 0.2
CCN(CC)S(=O)(=O)c1cccc(-c2nnc(SCc3nnc(-c4cccs4)o3)n2N)c1 | 58.5* | 3.3 | 75.8* | 0.2 | 0.4
C=CCn1c(=O)c2ccccc2n2c(SCC(=O)c3ccccc3)nnc12 | 81.8* | 1.3 | 70.6* | 0.3 | 0.2
O=C(CN1CCSCC1)N1CCc2[nH]c3ccc(Br)cc3c2C1 | 92.8* | 5.5 | 81.1* | 0.2 | 0.1
O=C(NCc1ccco1)c1ccc2c(=O)n(Cc3ccco3)c(SCC(=O)N3CCCC3)nc2c1 | 22.8 | 2.4 | 63.7* | 0.4 | 0.8
CCN1C(=O)c2cccc3c(NC(=O)c4ccc(OC)c(OC)c4)ccc1c23 | 55.8* | 17.6 | 66.1* | 0.3 | 0.4
CCCCNC(=O)CSc1nc2ccccc2c(=O)n1Cc1ccc2c(c1)OCO2 | 83.6* | 28.1 | 43.7 | 0.6 | 0.2
CN(c1ccc(OCC(=O)N2CCC(C(N)=O)CC2)cc1)S(=O)(=O)c1cccs1 | -2.8 | 5.6 | 4.8 | 1 | 1
